For experiment [1], the target named is Acetylcholinesterase (Homo sapiens) (UniProt P22303). The experiment in a line: Acetylcholinesterase (AChE) small molecule antagonists: colormetric cell-based qHTS assay (AID 1347395). Note: nearly all actives have a fitted effect of over 30% in size. Note: potency is the fitted concentration of half-maximal effect. In short, it runs like this: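 Endogenous AChE of human neuroblastoma SH-SY5Y cells was measured with an Ellman-type DTNB/acetylthiocholine mix. Compound pretreatment lasted 30 min at 37 C; substrate reaction ran 90 min at 37 C.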
(In general: qHTS replaces the single test concentration by a dilution series.)

The target is the same in experiment [2]. Put plainly: Acetylcholinesterase (AChE) small molecule antagonists: enzyme-based qHTS assay (AID 1347397). Note: nearly all actives have a fitted effect of over 55% in size. Note: potency is the fitted concentration of half-maximal effect. To be noted: Potency: AChE enzyme activity inhibition; outcome: AChE enzyme activity inhibition. A digest of the protocol: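 Tox21 library chemicals are tested in qHTS format against recombinant human AChE. The enzyme, dispensed at 50 mU/mL, sits with compound for 30 min at room temperature. A DTNB–acetylthiocholine cocktail follows, and colour is read after 10 min.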

The target is the same in experiment [3]. Put plainly: Acetylcholinesterase (AChE) small molecule antagonists: fluorescence cell-based qHTS assay (AID 1347398). Note: nearly all actives have a fitted effect of over 50% in size. To be noted: Potency: AChE activity; outcome: AChE activity. In short, it runs like this: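 Cellular AChE inhibition: SH-SY5Y cells treated with test chemical for 30 min at 37 C, then acetylthiocholine hydrolysis followed over 40 min at room temperature via thiocholine-reactive Thiolite Green fluorescence (490/520 nm).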

For experiment [4] the target is unchanged. The experiment in a line: Acetylcholinesterase (AChE) small molecule antagonists: enzyme-based qHTS assay with human liver microsomes (AID 1347399). Note: nearly all actives have a fitted effect of over 60% in size. Note: potency is the fitted concentration of half-maximal effect. Particulars: Potency: qHTS inhibition; outcome: qHTS inhibition. A digest of the protocol: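 Recombinant human AChE (50 mU/mL in the enzyme mix) and human liver microsomes (0.25 mg/mL final) were preincubated with compound and NADPH (0.25 mg/mL final) for 30 min at 37 C. Acetylthiocholine/DTNB was then added; thiocholine was read colorimetrically after 10 min at room temperature.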

Where “and” joins values, the source holds several entries; their conditions need not be identical. Equal values may be shown once. Inconclusive results are not listed. Calls of active or inactive are those of the source. Calls come from the whole dose curve.

Chain of Acetylcholinesterase (Homo sapiens) (P22303 whole entry, looked up): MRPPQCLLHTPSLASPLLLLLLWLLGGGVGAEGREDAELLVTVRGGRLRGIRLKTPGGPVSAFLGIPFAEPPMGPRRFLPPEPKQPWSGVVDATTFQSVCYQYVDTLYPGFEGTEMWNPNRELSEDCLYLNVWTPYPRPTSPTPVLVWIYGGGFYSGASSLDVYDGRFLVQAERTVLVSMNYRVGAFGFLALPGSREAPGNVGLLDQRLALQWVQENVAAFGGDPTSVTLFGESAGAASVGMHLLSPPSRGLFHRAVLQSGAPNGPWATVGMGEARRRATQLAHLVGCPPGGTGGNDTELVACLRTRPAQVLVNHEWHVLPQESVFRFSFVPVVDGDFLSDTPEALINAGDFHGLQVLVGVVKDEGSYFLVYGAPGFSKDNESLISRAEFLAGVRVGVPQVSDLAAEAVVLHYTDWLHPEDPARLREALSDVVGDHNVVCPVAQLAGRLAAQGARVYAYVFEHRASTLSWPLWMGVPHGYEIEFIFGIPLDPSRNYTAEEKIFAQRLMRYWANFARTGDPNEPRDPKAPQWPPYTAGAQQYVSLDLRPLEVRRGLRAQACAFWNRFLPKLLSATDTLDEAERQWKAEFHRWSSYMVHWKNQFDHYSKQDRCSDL

`COC(C)COC(C)COC(C)CO` (stereo not given): the Potency entry in experiment [1], in experiment [2], in experiment [3] and in experiment [4] was “inactive” in each case.
Regarding `O=C(CC(=O)c1ccccc1)c1ccccc1`, the Potency result in experiment [1], in experiment [2], in experiment [3] and in experiment [4] was “inactive” throughout.
As for `Cc1cc(C(=O)O)ccc1[N+](=O)[O-]`, the Potency result in experiment [1], in experiment [2], in experiment [3] and in experiment [4] was “inactive” throughout.
Consider `C=C(C)C(=O)OCCCCCC`, for which the Potency result in experiment [1], in experiment [2], in experiment [3] and in experiment [4] was “inactive” throughout.
On to `Cc1ccc(C=O)cc1C`, for which the Potency entry in experiment [1], in experiment [2], in experiment [3] and in experiment [4] was “inactive” each time.
As for `C=Cc1ccccn1`, the Potency entry in experiment [1], in experiment [2], in experiment [3] and in experiment [4] was “inactive” throughout.
Consider `CCCCC1CCC(O)CC1` (stereo not given), for which the Potency result in experiment [1], in experiment [2], in experiment [3] and in experiment [4] was “inactive” each time.
As to `O=C(O)COC(=O)Cc1ccccc1Nc1c(Cl)cccc1Cl`, the Potency entry in experiment [1], in experiment [2], in experiment [3] and in experiment [4] was “inactive” in each case.
Take `CC(=O)N(CC(O)CN(C(C)=O)c1c(I)c(C(=O)NCC(O)CO)c(I)c(C(=O)NCC(O)CO)c1I)c1c(I)c(C(=O)NCC(O)CO)c(I)c(C(=O)NCC(O)CO)c1I` (stereo not given): the Potency entry in experiment [1], in experiment [2], in experiment [3] and in experiment [4] was “inactive” throughout.
`C#CCN[C@@H]1CCc2ccccc21`: the compound was classed as inactive in experiment [1], in experiment [2], in experiment [3] and in experiment [4].
Regarding `CC(=O)OC1CCCCC1`, the Potency result in experiment [1], in experiment [2], in experiment [3] and in experiment [4] was “inactive” in each case.
Consider `CCN=c1cc2oc3cc(NCC)c(C)cc3c(-c3ccccc3C(=O)OCC)c-2cc1C`, for which the Potency in experiment [1] was 6.31 µM (active) and 8.94 µM (active); in experiment [2] it was 17.8 µM (active); in experiment [4] it was 79.4 µM (active) and 63.3 µM (active). Besides, in experiment [3], the Potency entry was “inactive”.
For the compound `CN1Cc2cc(C(=O)N3CCC(C4CCNCC4)CC3)ccc2N[C@@H](CC(=O)O)C1=O`, the Potency entry in experiment [1], in experiment [2], in experiment [3] and in experiment [4] was “inactive” each time.
Regarding `O=C(/C=C/c1ccc([N+](=O)[O-])cc1)c1ccccc1`, the Potency result in experiment [1], in experiment [2], in experiment [3] and in experiment [4] was “inactive” throughout.
With `CCCCCCCCCCCCCCCCN`, the Potency entry in experiment [1], in experiment [2], in experiment [3] and in experiment [4] was “inactive” in each case.
`O=C(O)c1cc(C(=O)O)cc(S(=O)(=O)O)c1`: the Potency entry in experiment [1], in experiment [2], in experiment [3] and in experiment [4] was “inactive” in each case.
Turning to `OC[C@@H](O)[C@@H](O[C@@H]1O[C@H](CO)[C@H](O)[C@H](O)[C@H]1O)[C@H](O)[C@@H](O)CO`, the Potency entry in experiment [1], in experiment [2], in experiment [3] and in experiment [4] was “inactive” in each case.
As for `COC(=O)Nc1ccc(Cl)c(Cl)c1`, the Potency result in experiment [1], in experiment [2], in experiment [3] and in experiment [4] was “inactive” each time.
With `CCCCC(CC)COC(=O)CCCCCCCCC(=O)OCC(CC)CCCC` (stereo not given), the Potency entry in experiment [1], in experiment [2], in experiment [3] and in experiment [4] was “inactive” in each case.
As to `CC(C)(Oc1ccc(Cl)cc1)C(=O)O`, the Potency result in experiment [1], in experiment [2], in experiment [3] and in experiment [4] was “inactive” in each case.
On to `c1cnc2cc3c(cc2n1)C1CNCC3C1`, for which the Potency result in experiment [1], in experiment [2], in experiment [3] and in experiment [4] was “inactive” in each case.
As for `Cc1cc(O)cc2c1O[C@](C)(CCC[C@H](C)CCC[C@H](C)CCCC(C)C)CC2`, the Potency entry in experiment [1], in experiment [2], in experiment [3] and in experiment [4] was “inactive” each time.
With `OCCOCCOCCOCCO`, the Potency entry in experiment [1], in experiment [2], in experiment [3] and in experiment [4] was “inactive” each time.
With `CC(C)(C)C(=O)CCc1ccc(Cl)cc1`, the Potency result in experiment [1], in experiment [2], in experiment [3] and in experiment [4] was “inactive” throughout.
As for `CN1CC(=O)N/C1=N/C(=O)Nc1cccc(Cl)c1`, the Potency result in experiment [1], in experiment [2], in experiment [3] and in experiment [4] was “inactive” each time.
As to `O=C=Nc1ccc(Cc2ccc(N=C=O)cc2)cc1`, the Potency entry in experiment [1], in experiment [2], in experiment [3] and in experiment [4] was “inactive” in each case.
With `O=C(/C=C/c1ccc(O)c(O)c1)O[C@@H](C(=O)O)[C@@H](OC(=O)/C=C/c1ccc(O)c(O)c1)C(=O)O`, the Potency result in experiment [1], in experiment [2], in experiment [3] and in experiment [4] was “inactive” in each case.
Regarding `CC(C)(N)C#N`, the Potency entry in experiment [1], in experiment [2], in experiment [3] and in experiment [4] was “inactive” each time.
Take `CCCCN(CCCC)CCC(O)c1cc2c(Cl)cc(Cl)cc2c2cc(C(F)(F)F)ccc12` (stereo not given): the Potency entry in experiment [1], in experiment [2], in experiment [3] and in experiment [4] was “inactive” each time.
Turning to `Cc1cccc2n[nH]nc12`, the Potency entry in experiment [1], in experiment [2], in experiment [3] and in experiment [4] was “inactive” throughout.
